KDM5B inhibitor – inhibitors of human KDM5B histone demethylase; KDM5B demethylase, FDH-coupled NADH fluorescence (FDH is formaldehyde dehydrogenase); AID 1347165; 2.6% of 220,000 active; Q9UGL1; Potency, µM (top dose mostly 57.7 µM), usual class: inhibitors; active means well fitted inhibition curve with a large enough effect; further: 0% is about no effect; nearly all actives have a fitted effect of over 70% in size
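qHTS format, multiple compound concentrations. Buffer 50 mM HEPES pH 7.5/0.01% Tween-20; 200 nM KDM5BΔAP final; 10 min compound preincubation; substrate-mix levels 12.5 µM peptide, 25 µM α-KG, 0.25 mM NAD⁺; 30 min RT; ΔRFU.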
Starred values were filed as active, the others as inactive; i = inactive; ! = not confirmed by another sample. This is one part of a sample in which hits are shown more often than they occur. Potency means the concentration at half of the fitted maximal effect.

SMILES	KDM5B inhibitor
COCCn1ncc(N2CCC(NC(=O)C(C)(C)C)CC2)cc1=O	i
CC(=O)N1CCCC(CNc2nccc(-c3c(C)nn(C)c3C)n2)C1 (configuration not stated)	28µM*
CN1CCN(Cc2nc3c(c(=O)n(C)c(=O)n3C)n2Cc2ccccc2F)CC1	i
COCCn1c(C)nnc1-c1cc(Nc2ccccc2)ccn1	i
COc1ccc(-c2coc3cc(OCC(=O)NCCC4=CCCCC4)ccc3c2=O)cc1OC	i
Cc1cc(C)cc(N2CCC(NC(=O)c3ccc(Cl)s3)C2=O)c1 (configuration not stated)	i
O=C(CN1CCOCC1)NCc1ccc(F)cc1	i
N#Cc1cccc(C(=O)N[C@H]2[C@H](O)[C@H](O)C[C@@H]2c2cccnc2)c1	i
Cc1ccc(-c2nc(C3CC(=O)N(c4ccc(F)c(Cl)c4)C3)no2)cc1C (configuration not stated)	i
CC(=O)Nc1ccc(S(=O)(=O)N[C@H]2CO[C@H]3[C@@H]2OC[C@H]3OC(=O)Nc2ccc(C(C)=O)cc2)cc1	i
COc1cc2c(cc1OC)CN(C(=O)CCOc1ccccc1)CC2	i
CC1(COc2ccccc2)COc2ccc(C(=O)N3CCOCC3)cc2N1 (configuration not stated)	i
O=C(Nc1cccc(F)c1)N1CCC(Oc2ncccc2C(=O)N2CCCCC2)C1 (configuration not stated)	i
Cc1c(C(=O)N(C)C)sc2c1c(=O)n(-c1ccccc1C(F)(F)F)c(=O)n2Cc1cccc(F)c1	i
COc1ccc(Cn2c(=O)c3ccnn3c3ccc(C(=O)O)cc32)cc1	i
O=C(Nc1ccccc1F)N1CC2CCC(C1)N2Cc1ccc(-c2cc(F)cc(F)c2)cc1	i
CN1CCC(NC(=O)C2(CCO)CCN(Cc3ccccc3)C2)CC1 (configuration not stated)	i
COc1ccc(-c2c(C)oc3cc(OC(C)=O)ccc3c2=O)cc1OC	i
COC(=O)COc1cccn2c(=O)c(-c3cc(C)n(-c4ccc(Cl)c(Cl)c4)n3)c(C)nc12	28µM*
COc1ccc(CNC(=O)C2CN(S(=O)(=O)C3CC3)CC23CCCCC3)cc1 (configuration not stated)	i
c1ccc(Nc2ncc(-c3ccccc3)c3c2OCC3)cc1	i
Cn1c(Cn2cccn2)nnc1C1CC(NC(=O)c2sccc2N)C1 (configuration not stated)	16µM*!
COC(=O)C1Cc2c([nH]c3ccccc23)C2(CCN(Cc3ccccc3)CC2)N1 (configuration not stated)	i
CC(Sc1nnc2c(Cl)cc(C(F)(F)F)cn12)C(=O)c1cccc(Cl)c1 (configuration not stated)	i
CC(C)c1ccc(CCNC(=O)c2cccc3cccnc23)cc1	i
SMILES	KDM5B inhibitor
Cc1onc(-c2ccccc2Cl)c1C(=O)Nc1cccc(C(=O)NC2CC2)c1	i
Cc1ccc(CC(=O)NC2CCN(c3nnc4cccc(C)n34)CC2)cc1	32µM*
O=C(CSc1ccccc1)N1CCCC2(C1)Nc1cccnc1NC2=NC1CCCC1 (configuration not stated)	28µM*
Cc1cc(=O)n(CC(=O)Nc2ccccc2C)c(N(C)Cc2ccccc2)n1	i
CCN(CC)CCNC(=O)c1ccc(Cn2c(SCc3ccccc3)nc3ccncc32)cc1	i
CN1CCCCC1CCn1cnc2c1c(=O)n(C)c(=O)n2C (configuration not stated)	i
O=C(N[C@@H]1CCOC[C@H]1Oc1cccc(F)c1)c1cnc2ccccn2c1=O	35µM*
N#Cc1ccccc1CNc1ccc(F)c(Cl)c1	i
CCOCC1(C)COc2ccc(C(=O)N(C)c3ccccc3)cc2N1 (configuration not stated)	i
CSCc1c(C(=O)OC2CCOC2=O)oc2ccccc12 (configuration not stated)	i
Cc1cccc(-n2ccnc2SCC(=O)Nc2ccc3c(c2)OCO3)c1	i
CC(C)c1ccc(NC(C)(C)c2nnnn2-c2ccc(Cl)cc2)cc1	i
Cc1nc(SCc2csc(Cc3ccc(Cl)cc3)n2)sc1CC(N)=O	i
CCOC(=O)NNC(=O)c1ccc(CC)cc1	i
Cc1ccc(CN(CC(=O)N2CCOCC2)S(=O)(=O)c2ccc(Cl)cc2)cc1	i
O=C(NCC(F)F)c1cc(Br)cn2ccnc12	40µM*
O=C(c1cccnc1)N1CCC2(C1)C(=NC1CCCC1)NC(=O)N2c1cccnc1 (configuration not stated)	i
N#Cc1ccc(CN2CCC3(CC2)CN(c2ccncn2)CC3CO)cc1 (configuration not stated)	i
COc1ccccc1-c1nc(C(=O)N2CCOCC2)n2ccccc12	89µM*
CCc1nnc(SCC(=O)Nc2cc(Cl)ccc2C)n1-n1cccc1	i
Cc1c(-c2ccccc2F)[nH]c2ccc(CNC(=O)CC3CCC(=O)N3)cc12 (configuration not stated)	32µM*
C=CC[C@H]1Cc2c(Br)cc(Br)c(Br)c2[C@H](CC=C)N1	i

Source: PubChem (National Center for Advancing Translational Sciences (NCATS))
